hgDAF-12 ag: H. glycines DAF-12 receptor agonists, primary screen, cell-based, luminescence, HEK293, GAL4 fusion, UAS-luciferase | Nuclear hormone receptor DAF-12 (Heterodera glycines), GAL4 fusion | HEK293 GAL4-hgDAF12 UAS-luciferase reporter, agonist luminescence; normalized to butyrate control | activation, % at 6.8 µM | 370,000 tested, 1.8% active | AID 687014, 2013;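 active means activation above a cutoff set at the mean of all screened compounds plus 3 SD, cut at about 10% in these data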;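 further: 0% = DMSO wells and 100% = sodium butyrate wells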
DAX1 inh-1: DAX1 (NR0B1) inhibitors on StAR promoter, primary screen, cell-based, luminescence, SF-1 (NR5A1), full-length DAX-1. HEK293T StAR-luciferase reporter, SF-1/DAX-1 repression relief. 370,000 tested, 1.1% active. inhibition, % at 6.8 µM. AID 652010, 2013;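 active means inhibition above the mean over all tested compounds plus 3 SD, cut at about 3.6% in these data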;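 further: 0% = DAX-1 cells with DMSO and 100% = cells lacking DAX-1 with DMSO; higher inhibition means more luminescence from relief of DAX-1 repression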
ssDAF12 agonist: S. stercoralis DAF-12 nuclear receptor activators, primary screen, cell-based, luminescence, HEK293, GRIP1 co-expression, lit1-tk-luc; HEK293 ssDAF-12/GRIP1 lit1-tk-luc reporter; % of 3 µM dafachronic acid response; AID 652126, 2013; activation, % at 6.8 µM; 370,000 tested, 1% active; Nuclear hormone receptor DAF-12 (Strongyloides stercoralis);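 active means activation above the mean over all tested compounds plus 3 SD, cut at about 0.9% in these data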;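 further: 0% = DMSO-only wells and 100% = 3 µM delta7-dafachronic acid wells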
DAX1 inh-2: DAX1 (NR0B1) inhibitors, primary screen, cell-based, HEK293, Gal4-DAX1, luciferase luminescence | Nuclear receptor subfamily 0 group B member 1 (Homo sapiens), P51843 | HEK293 Gal4-DAX1 luciferase reporter | inhibition, % at 6.75 µM | 340,000 tested, 0.99% active;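 active means inhibition above the mean over all tested compounds plus 3 SD, cut at about 4.2% in these data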;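 further: 0% = DAX1-transfected cells with DMSO and 100% = empty-vector control cells with DMSO; inhibition shows as a rise in luminescence from relieved DAX1 repression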
Target sequence (P51843 207-470 limits assumed): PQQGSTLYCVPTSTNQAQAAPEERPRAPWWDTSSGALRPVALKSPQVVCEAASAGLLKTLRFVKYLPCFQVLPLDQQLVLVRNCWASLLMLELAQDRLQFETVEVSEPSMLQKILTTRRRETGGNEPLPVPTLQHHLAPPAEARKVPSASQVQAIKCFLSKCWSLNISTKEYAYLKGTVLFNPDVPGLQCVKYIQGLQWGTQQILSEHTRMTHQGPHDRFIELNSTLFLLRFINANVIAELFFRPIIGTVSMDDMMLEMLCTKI
hcDAF12 agonist: H. contortus DAF-12 nuclear receptor activators, primary screen, cell-based, luminescence, HEK293, lit1-tk-luc reporter; AID 652067, 2013; HEK293 hcDAF-12 lit1-tk-luc reporter; 0% DMSO, 100% Δ7-dafachronic acid; 370,000 tested, 1.4% active; activation, % at 6.8 µM;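 active means activation above the mean of all tested compounds plus 3 SD, cut at about 5.5% in these data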;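 further: 100% = response to 3 µM Δ7-dafachronic acid high control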
An asterisk follows results filed as active; . = no result given. Rows were chosen to be rich in hits. Some 4.1% of all compounds tested hit in one or more screens of this group.

SMILES	hgDAF-12 ag	DAX1 inh-1	ssDAF12 agonist	DAX1 inh-2	hcDAF12 agonist
COc1cc(CNCCc2ccccc2)cc(Br)c1OCC(=O)Nc1ccccc1C	1	1	0	4.3*	-2
CCCOc1ccc(-c2nc(SCc3ccccc3)[nH]c(=O)c2C#N)cc1OC	0	1	4.3*	1	0
CCOC(=O)N1CCC(Nc2c(-c3ccc(C)cc3)c(=O)c2=O)CC1	-2	0	3.5*	-1	0
Cc1onc(-c2ccccc2)c1C(=O)NNC(=O)c1ccccc1	0	0	1.1*	0	3
O=C(NC1CCCC1)C(c1ccccc1)N(C(=O)c1csnn1)c1ccccc1F (stereo unspecified)	-1	1	0	4.7*	0
O=C(NC1CCCCN(Cc2ccc(Cl)cc2)C1=O)c1ccc2ccccc2c1 (stereo unspecified)	5	1	-1	.	-3
O=C(NCC1CCCO1)c1cc2ccccc2nc1Cl (stereo unspecified)	0	1	0	4.3*	0
Clc1ccc(-c2cnc(Oc3ccccc3)nc2)cc1	11*	3	1	2	2
CN(Cc1ccco1)C(=O)[C@@H](Cc1ccccc1)NC(=O)[C@H]1O[C@@H](n2ccc(=O)[nH]c2=O)[C@H](O)[C@@H]1O	-2	1	-2	.	0
COCCNC(=O)/C(C#N)=C/c1ccc(C(=O)O)cc1	-1	0	-1	5.0*	-1
Cc1ccc(-c2ccc(C(=O)Nc3ccccc3)o2)c2ccccc12	3	0	-2	0	-2
O=C(NCC1CCCO1)c1cccc2ccccc12 (stereo unspecified)	3	0	0	2	-2
NC(=O)NN=C(C1CC1)C1CC1	2	0	-1	4.9*	0
C/C(=N\NC(=O)c1c(Br)c(C)nn1C)c1ccc(NC(=O)c2ccoc2C)cc1	12*	1	-1	2	-1
N/C(=N\OC(=O)c1cc(Cl)ccc1Cl)c1ccncc1	4	-1	-1	0	1
Cc1ccc2[nH]c(C)cc(=S)c2c1	-1	0	-2	0	-3
COCc1cc(C)nc(SCc2ccc([N+](=O)[O-])cc2)c1C#N	-3	0	-1	4.6*	-2
COc1ccc(C2CC(=O)C(c3cccc(C)c3)=CN2Cc2ccccc2)cc1 (stereo unspecified)	-1	-1	-1	.	-3
c1ccc(CNC2CCC23CCC(c2ccccc2)CC3)cc1 (stereo unspecified)	0	0	-2	.	-2
COc1ccc(CN2CCN(S(=O)(=O)c3ccccc3)CC2)cc1Br	-2	0	1.4*	0	-3
COC(=O)CCN(C(=O)c1ccc2c(c1)OCO2)c1ccccn1	0	1	-1	0	-1
CC(C)CC(=O)N/C(N)=N/c1nc2ccccc2o1	9	2	-1	5.3*	3
CCOC(=O)c1nn(-c2cccc(C)c2)c2nnc(Cc3ccc(C)cc3)c(=O)n12	-1	0	-1	-1	0
O=C(Nc1nccs1)c1ccc2nccnc2c1	10	0	-1	4.6*	1
Cn1c(=O)[nH]c(=O)c2c1nc(SCC(=O)O)n2CCOc1ccccc1	2	0	0.9*	2	0
SMILES	hgDAF-12 ag	DAX1 inh-1	ssDAF12 agonist	DAX1 inh-2	hcDAF12 agonist
COc1ccc(CNC(=O)c2noc3c2CCCC3)cc1	9	1	-1	3	2
COc1ccc(OC)c(S(=O)(=O)N2CCCCC2C(=O)N2CCN(CCO)CC2)c1 (stereo unspecified)	2	0	-1	.	-2
O=C1c2ccccc2C(=O)C1Cc1cccc2ccccc12	3	1	0.9*	-1	4
Cc1ccc(NC(=O)CSC(C)C(=O)OCC(=O)N2CCN(C(=O)c3ccco3)CC2)cc1 (stereo unspecified)	-1	0	-2	1	0
COC(=O)c1sc2nc(-c3ccco3)ccc2c1N	11*	3	0	3	3
COC(=O)Cc1nnn2c1[C@H](C)[C@@H](OC)c1ccc(C(F)(F)F)cc1-2	-1	0	-1	.	-1
CCCCN(CC)CCCNC(=O)c1cc2c(=O)n(CC)c3ccccc3c2s1	0	1	-1	4.7*	2
CC(=O)NC12CC3CC(CC(CC(=O)O)(C3)C1)C2	1	1	-1	1	0
CCOc1ccc(CCN2C(=S)N([C@@H](CC(C)C)CN3CCCC3CN3C(=S)NC[C@@H]3CC(C)C)C[C@@H]2CC(C)C)cc1 (stereo partly specified)	0	4.4*	-1	1	0
CC(C)(C)NCC(O)CON=C1c2ccccc2-c2ccccc21 (stereo unspecified)	-3	1	-2	5.4*	-1
O=C(N/N=C\c1ccccn1)c1cccc(C(=O)N/N=C\c2ccccn2)n1	1	0	-1	1	1
Cc1cc2nc(-c3ccc(SCc4ccccc4C#N)nc3)[nH]c2cc1C	3	0	-3	-1	-2
O=C(Nc1ccccc1O)c1ccc2c(c1)C(=O)N(N1C(=O)c3ccccc3C1=O)C2=O	2	1	1.3*	0	5.9*
COc1ccc2cc(C(=O)NCc3ccco3)c(=Nc3ccc(C(=O)O)cc3)oc2c1	11*	1	0	-1	5
CNC(=O)CSc1nc2c([nH]c3ccccc32)c(=O)n1CCOC	2	0	1	-1	5.6*
CCOC(=O)c1cnn2c(C)cc(-c3ccc(F)cc3)nc12	12*	3	0	1	2
O=c1c(Br)c(N2CCCC2)cnn1-c1ccccc1	12*	3	0	0	5.6*
CCOC(=O)c1cnc(SCC#N)nc1N	0	0	0	6.9*	-2
CC1(C)CNC(=O)c2sc(N3CCCCC3)nc2C1	1	0	0	5.6*	0
COC(=O)[C@]12C[C@H](CC(=O)NCc3cccc(C(F)(F)F)c3)C(=O)N(Cc3ccc(Cl)cc3Cl)C1=C[C@H](C1CCCC1)O[C@@H]2C	1	-2	-1	.	-2
C=CCc1ccccc1OCC(O)CNC(C)C (stereo unspecified)	-1	1	0	0	-1
C[C@@H]1CCCN1c1ccc2c(c1)OCCCN(C1CC1)S2(=O)=O	-2	-1	-1	.	0

High-throughput results (PubChem BioAssay)
